According to PubChem BioAssay (NCATS):
Unmarked numbers belong to inactive results. Results filed as inconclusive are left out. Where a call stands in place of a potency, no number is given. Calls of active or inactive are those of the source. Unless noted, calls follow the shape of the dose curve; as a rule, active = well fitted curve in the direction sought with a large enough effect; inconclusive = small, poorly fitted or top-dose-only effect, or another doubt; inactive = no such curve, though single readings can be large; an effect the other way counts as inactive or inconclusive.

Legend:
[1] = target: Beta-2 adrenergic receptor (Homo sapiens) (UniProt P07550); assay: qHTS validation assay of beta-arrestin-biased ligands of beta2-adrenergic receptor (AID 485366)
Beta-2 adrenergic receptor (Homo sapiens), sequence (P07550 whole entry, looked up): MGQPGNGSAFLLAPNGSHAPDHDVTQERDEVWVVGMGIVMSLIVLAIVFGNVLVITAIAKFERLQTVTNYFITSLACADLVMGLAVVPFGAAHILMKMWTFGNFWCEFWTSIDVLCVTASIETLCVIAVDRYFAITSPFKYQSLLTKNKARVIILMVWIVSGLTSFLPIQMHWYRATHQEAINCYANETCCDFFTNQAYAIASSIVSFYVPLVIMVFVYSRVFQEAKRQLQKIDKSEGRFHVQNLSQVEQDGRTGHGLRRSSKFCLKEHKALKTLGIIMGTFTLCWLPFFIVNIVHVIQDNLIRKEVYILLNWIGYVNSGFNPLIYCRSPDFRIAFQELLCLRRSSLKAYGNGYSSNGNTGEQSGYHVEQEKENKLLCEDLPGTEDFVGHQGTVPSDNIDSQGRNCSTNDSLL
Summary of the method: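 Tango cells expressing recombinant beta2-AR and beta-arrestin with tTA-driven luciferase, in DMEM with 1% FBS. Compounds were titrated up to 46 microM for 18 hr at 37 degrees C. Luminescence was read 15 min after substrate; curves were fitted and class-assigned.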

[2] = target: ATP-dependent 6-phosphofructokinase (Trypanosoma brucei brucei) (UniProt O15648); assay: qHTS Validation Assay to Find Inhibitors of T. brucei phosphofructokinase (AID 485368)
ATP-dependent 6-phosphofructokinase (Trypanosoma brucei brucei), sequence (O15648 whole entry, looked up): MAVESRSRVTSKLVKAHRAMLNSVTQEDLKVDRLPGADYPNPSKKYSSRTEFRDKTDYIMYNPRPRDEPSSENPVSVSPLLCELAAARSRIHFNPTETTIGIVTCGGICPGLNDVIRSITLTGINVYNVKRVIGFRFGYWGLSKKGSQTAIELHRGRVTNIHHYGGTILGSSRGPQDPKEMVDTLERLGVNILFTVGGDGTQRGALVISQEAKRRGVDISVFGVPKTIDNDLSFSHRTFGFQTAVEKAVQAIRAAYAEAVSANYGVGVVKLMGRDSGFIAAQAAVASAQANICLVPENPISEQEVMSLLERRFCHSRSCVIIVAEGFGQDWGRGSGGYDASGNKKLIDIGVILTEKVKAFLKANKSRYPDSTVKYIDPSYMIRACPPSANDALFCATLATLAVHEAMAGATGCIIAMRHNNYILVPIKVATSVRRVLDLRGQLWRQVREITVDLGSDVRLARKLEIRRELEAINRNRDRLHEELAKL
Summary of the method: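 Activity was read as ADP production by luminescence (ADP-Glo) after 45 min at room temperature. The enzyme was 1.25nM PFK in 0.1M TEA pH 8.0 with 0.5 mM F6P, 0.1mM ATP and 5 mM MgCl2. Compounds were titrated up to 57 uM and % activity normalized to no-enzyme and full-enzyme controls.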

[3] = target: Thioredoxin reductase 1, cytoplasmic (Rattus norvegicus) (UniProt O89049); assay: qHTS Assay for Substrates of Mammalian Selenoprotein Thioredoxin Reductase 1 (TrxR1) (AID 488772);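 also: NADPH fluorescence in the first read after selenite addition and not the 8 min delta; series mostly up to about 57 µM; a drop in NADPH fluorescence below the no-compound background marks a TrxR1 substrate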
Thioredoxin reductase 1, cytoplasmic (Rattus norvegicus), sequence (O89049 whole entry, looked up): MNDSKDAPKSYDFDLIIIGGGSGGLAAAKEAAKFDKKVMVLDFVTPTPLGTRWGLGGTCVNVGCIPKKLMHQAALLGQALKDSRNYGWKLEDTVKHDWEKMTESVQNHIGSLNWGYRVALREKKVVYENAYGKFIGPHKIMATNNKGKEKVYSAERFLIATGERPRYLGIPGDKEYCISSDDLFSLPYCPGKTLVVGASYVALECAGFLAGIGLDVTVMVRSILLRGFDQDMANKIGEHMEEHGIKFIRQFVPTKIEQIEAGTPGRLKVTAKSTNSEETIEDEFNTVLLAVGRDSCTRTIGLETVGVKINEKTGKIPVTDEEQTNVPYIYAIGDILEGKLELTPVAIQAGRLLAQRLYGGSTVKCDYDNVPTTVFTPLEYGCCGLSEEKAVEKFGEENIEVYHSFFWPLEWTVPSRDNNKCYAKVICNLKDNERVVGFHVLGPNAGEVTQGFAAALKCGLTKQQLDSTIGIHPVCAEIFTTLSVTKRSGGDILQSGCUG
Summary of the method: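 Quantitative HTS in Tris-HCl buffer at pH 7.5 with EDTA and Tween-20, using rat TrxR1, 400 uM NADPH and 400 uM selenite (final). A fall in initial NADPH fluorescence relative to background marked substrate behaviour.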

[4] = target: Flap endonuclease 1 (Homo sapiens) (UniProt P39748); assay: qHTS Validation Assay for the Inhibitors of Human Flap endonuclease 1 (FEN1) (AID 488816)
Flap endonuclease 1 (Homo sapiens), sequence (P39748 whole entry, looked up): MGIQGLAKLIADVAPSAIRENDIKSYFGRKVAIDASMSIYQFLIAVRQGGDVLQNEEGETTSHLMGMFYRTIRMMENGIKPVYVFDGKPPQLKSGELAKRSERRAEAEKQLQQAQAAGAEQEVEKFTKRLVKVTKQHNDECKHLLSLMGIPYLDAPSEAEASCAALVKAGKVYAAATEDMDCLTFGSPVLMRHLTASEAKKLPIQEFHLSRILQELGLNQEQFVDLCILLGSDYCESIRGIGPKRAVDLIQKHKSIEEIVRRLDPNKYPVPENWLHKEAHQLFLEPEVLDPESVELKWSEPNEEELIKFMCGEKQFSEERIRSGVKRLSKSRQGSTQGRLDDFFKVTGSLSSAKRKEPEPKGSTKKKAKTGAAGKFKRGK
Summary of the method: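 FEN1, dispensed as a 10 nM reagent, was preincubated with pin-transferred compounds for 15 min at room temperature before substrate was added (50 nM final). Plates were read at 0 and 15 min, and a four-parameter Hill equation was fitted to the concentration-response data.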

[5] = target: M-phase phosphoprotein 8 (Homo sapiens) (UniProt Q99549); assay: qHTS Validation Assay for Inhibitors for MPP8 Chromodomain Interactions with Methylated Histone Tails (AID 488949);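 also: AlphaScreen signal from MPP8 chromodomain bound to biotinylated H3K9me3 peptide; top concentration of the series differs between compounds; nearly all actives have a fitted effect of over 55% in size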
Summary of the method: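 AlphaScreen proximity signal from streptavidin donor and Ni-chelate acceptor beads (10 ug/mL each) reported binding of MPP8 to trimethyl-K9 H3(1-18) peptide, both at 50 nM. The complex formed 30 min before a 30 min compound exposure at room temperature, in PBS pH 7.4.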

[6] = target: Methanococcus maripaludis chaperonin (MmCpn) (UniProt Q6LX38); assay: High-Throughput Screening for Modulators of Cytosolic Chaperonin Activity: MmCpn Primary Screen (AID 488978);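 also: 50 nM MmCpn enzyme hydrolysing 30 µM ATP at 37 °C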
Methanococcus maripaludis chaperonin (MmCpn), sequence (Q6LX38 1-543): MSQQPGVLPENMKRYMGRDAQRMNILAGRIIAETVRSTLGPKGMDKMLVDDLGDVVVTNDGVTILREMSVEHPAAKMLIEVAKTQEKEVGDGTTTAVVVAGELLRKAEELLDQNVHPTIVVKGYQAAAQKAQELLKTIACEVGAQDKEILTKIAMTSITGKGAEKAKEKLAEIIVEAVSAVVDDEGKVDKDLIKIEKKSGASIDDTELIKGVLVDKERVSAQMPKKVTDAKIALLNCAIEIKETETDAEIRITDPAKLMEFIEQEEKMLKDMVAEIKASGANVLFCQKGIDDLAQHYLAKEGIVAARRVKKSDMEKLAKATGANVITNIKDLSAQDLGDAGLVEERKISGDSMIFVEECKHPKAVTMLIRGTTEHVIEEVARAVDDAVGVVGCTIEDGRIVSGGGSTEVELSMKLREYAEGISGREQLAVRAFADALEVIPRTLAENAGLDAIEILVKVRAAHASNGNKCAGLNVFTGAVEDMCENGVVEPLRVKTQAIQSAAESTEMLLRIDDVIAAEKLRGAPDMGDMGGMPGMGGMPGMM
Summary of the method: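 ATPase activity of 50 nM MmCpn was assayed with 30 uM ATP, 10 minutes at 37C, after a 5 min compound preincubation at room temperature. ADP production was read as HTRF emission at 590 and 665 nm.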

[7] = target: D(1A) dopamine receptor (Homo sapiens) (UniProt P21728); assay: HTS Assay for Allosteric Agonists of the Human D1 Dopamine Receptor: Primary Screen for Agonists (AID 488981)
D(1A) dopamine receptor (Homo sapiens), sequence (P21728 whole entry, looked up): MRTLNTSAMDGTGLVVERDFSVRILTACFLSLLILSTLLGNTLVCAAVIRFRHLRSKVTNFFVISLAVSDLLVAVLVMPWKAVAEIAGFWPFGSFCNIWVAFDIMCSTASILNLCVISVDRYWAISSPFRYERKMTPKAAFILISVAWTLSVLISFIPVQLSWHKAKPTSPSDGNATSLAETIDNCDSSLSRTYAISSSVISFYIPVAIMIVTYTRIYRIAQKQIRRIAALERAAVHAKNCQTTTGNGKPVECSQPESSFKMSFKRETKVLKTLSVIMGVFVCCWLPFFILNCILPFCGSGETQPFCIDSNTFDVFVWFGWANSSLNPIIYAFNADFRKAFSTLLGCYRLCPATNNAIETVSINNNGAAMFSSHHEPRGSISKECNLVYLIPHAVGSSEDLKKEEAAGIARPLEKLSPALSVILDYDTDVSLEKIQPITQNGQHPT
Summary of the method: (§1)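 Tetracycline-induced HEK293 T-REx cells force-coupled to calcium signalling were incubated overnight at 30 C and dye-loaded at room temperature. Calcium flux over 180 s after compound addition flagged agonists; a further 180 s read after EC20 dopamine flagged potentiators.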

[8] = target: D(1A) dopamine receptor (Homo sapiens) (UniProt P21728); assay: HTS Assay for Allosteric Agonists of the Human D1 Dopamine Receptor: Primary Screen for Antagonists (AID 488983);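 also: calcium flux response to an EC80 dopamine challenge measured with no-wash dye; nearly all actives have a fitted effect of over 65% in size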
Summary of the method: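 Screening of inducible HEK293 T-REx D1 cells: compound first, EC80 dopamine 180 s later, each phase read kinetically for calcium over 180 s.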

[9] = Validation screen for small molecules that induce genotoxicity in human embryonic kidney (HEK293T) cells expressing luciferase-tagged ELG1 (AID 493106); also: potency is read from the fitted curve at half-maximal effect
Summary of the method: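 Reporter-gene quantitative HTS in HEK293T cells carrying luciferase-tagged ELG1, whose level climbs under genotoxic stress. Compound exposure lasts 16 hr at 37 °C before luciferase detection.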

[10] = target: ATPase family AAA domain-containing protein 5 (Homo sapiens) (UniProt Q96QE3); assay: Validation screen for small molecules that inhibit ELG1-dependent DNA repair in human embryonic kidney (HEK293T) cells expressing luciferase-tagged ELG1 (AID 493107); also: nearly all actives have a fitted effect of over 70% in size; also: potency is read from the fitted curve at half-maximal effect
Summary of the method: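 Quantitative HTS in HEK293T cells carrying luciferase-tagged ELG1, stimulated with 5-fluorouridine alongside compound for 16 hr. Loss of luciferase signal marks inhibition of ELG1 response.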

[11] = Quantitative high throughput screen for delayed death inhibitors of the malarial parasite plastid, 96 hour incubation (AID 488745); also: nearly all actives have a fitted effect of over 70% in size; also: potency is read from the fitted curve at half-maximal effect
Summary of the method: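 Growth of reporter-bearing P. falciparum in red cells is measured after 96 h with compound, covering two erythrocytic cycles. Luminescence from the integrated luciferase serves as the growth signal.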

[12] = Quantitative high throughput screen for delayed death inhibitors of the malarial parasite plastid, 48 hour incubation (AID 488752); also: nearly all actives have a fitted effect of over 65% in size; also: potency is read from the fitted curve at half-maximal effect
Summary of the method: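 One parasite generation (48 h, 37 C, 5% CO2) of luciferase-reporter P. falciparum in erythrocytes is run with test compound; decreased luminescence indicates inhibited growth.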

[13] = target: Thioredoxin reductase 1, cytoplasmic (Rattus norvegicus) (UniProt O89049); assay: qHTS Assay for Inhibitors of Mammalian Selenoprotein Thioredoxin Reductase 1 (TrxR1) (AID 488773); conditions: Potency: inhibition;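 also: drop in NADPH fluorescence over an 8 min run after selenite addition; series mostly up to about 57 µM; nearly all actives have a fitted effect of over 40% in size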
Summary of the method: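 Steps: enzyme (90 nM) plus NADPH (400 uM final), 5 min at ~22 deg C; compound added, 15 min; selenite (400 uM final) added; fluorescence followed for 8 min. Concentration-response curves derived from the normalized delta values.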

[14] = target: Chromobox protein homolog 1 (Homo sapiens) (UniProt P83916); assay: qHTS Validation Assay for Inhibitors of HP1-beta Chromodomain Interactions with Methylated Histone Tails (AID 488953); also: nearly all actives have a fitted effect of over 50% in size; also: potency is read from the fitted curve at half-maximal effect
Chromobox protein homolog 1 (Homo sapiens), sequence (P83916 whole entry, looked up): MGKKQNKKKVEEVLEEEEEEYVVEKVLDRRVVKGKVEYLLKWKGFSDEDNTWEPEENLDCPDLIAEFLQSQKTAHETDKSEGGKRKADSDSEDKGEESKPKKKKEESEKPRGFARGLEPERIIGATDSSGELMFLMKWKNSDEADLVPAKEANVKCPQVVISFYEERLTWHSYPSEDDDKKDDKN
Summary of the method: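 Measured as loss of AlphaScreen luminescence from streptavidin donor and nickel acceptor beads (10 ug/mL final) bridging HP1-beta and biotin-H3(1-18)K9me3, each 50 nM. Compounds met the preassembled complex for 30 min at RT.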

[15] = target: Transient receptor potential cation channel subfamily V member 1 (Homo sapiens) (UniProt Q8NER1); assay: HTS Assay for Compounds that Act as Enhancers of the Vanilloid Receptor 1 (AID 488979)
Transient receptor potential cation channel subfamily V member 1 (Homo sapiens), sequence (Q8NER1 whole entry, looked up): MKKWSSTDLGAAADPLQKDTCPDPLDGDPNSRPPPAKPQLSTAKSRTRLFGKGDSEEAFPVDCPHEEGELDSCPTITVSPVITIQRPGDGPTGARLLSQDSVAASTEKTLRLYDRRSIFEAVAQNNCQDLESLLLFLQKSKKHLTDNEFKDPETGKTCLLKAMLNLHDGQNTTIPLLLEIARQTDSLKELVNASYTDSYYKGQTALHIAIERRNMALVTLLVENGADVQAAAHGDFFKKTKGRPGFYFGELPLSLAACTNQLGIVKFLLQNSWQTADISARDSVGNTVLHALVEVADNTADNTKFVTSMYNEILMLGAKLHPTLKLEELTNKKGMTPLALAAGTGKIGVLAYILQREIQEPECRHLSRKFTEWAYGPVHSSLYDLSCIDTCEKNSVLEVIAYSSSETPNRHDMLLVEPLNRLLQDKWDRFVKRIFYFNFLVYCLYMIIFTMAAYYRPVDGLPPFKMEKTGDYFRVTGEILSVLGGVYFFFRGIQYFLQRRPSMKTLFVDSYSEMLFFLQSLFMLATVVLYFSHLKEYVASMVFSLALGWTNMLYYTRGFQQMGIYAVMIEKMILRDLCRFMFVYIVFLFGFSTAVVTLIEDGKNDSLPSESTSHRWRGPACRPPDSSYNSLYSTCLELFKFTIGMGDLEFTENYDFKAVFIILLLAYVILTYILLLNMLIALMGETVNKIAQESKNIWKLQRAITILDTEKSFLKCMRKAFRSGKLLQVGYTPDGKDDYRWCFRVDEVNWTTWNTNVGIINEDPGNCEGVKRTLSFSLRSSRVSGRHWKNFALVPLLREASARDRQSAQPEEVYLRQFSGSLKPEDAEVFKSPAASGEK
Summary of the method: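 TRPV1-expressing cells loaded with Fluo-8 calcium dye; compounds added and calcium influx read kinetically for 3 min (agonist phase), then capsaicin at EC20 added and read 2 min more for enhancement. Fluorescence ex 480/em 520 nm.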

[16] = target: Thyrotropin receptor (Homo sapiens) (UniProt P16473); assay: qHTS Assay for Antagonists of the Thyroid Stimulating Hormone Receptor (AID 488980); also: series mostly up to about 58 µM
Thyrotropin receptor (Homo sapiens), sequence (P16473 whole entry, looked up): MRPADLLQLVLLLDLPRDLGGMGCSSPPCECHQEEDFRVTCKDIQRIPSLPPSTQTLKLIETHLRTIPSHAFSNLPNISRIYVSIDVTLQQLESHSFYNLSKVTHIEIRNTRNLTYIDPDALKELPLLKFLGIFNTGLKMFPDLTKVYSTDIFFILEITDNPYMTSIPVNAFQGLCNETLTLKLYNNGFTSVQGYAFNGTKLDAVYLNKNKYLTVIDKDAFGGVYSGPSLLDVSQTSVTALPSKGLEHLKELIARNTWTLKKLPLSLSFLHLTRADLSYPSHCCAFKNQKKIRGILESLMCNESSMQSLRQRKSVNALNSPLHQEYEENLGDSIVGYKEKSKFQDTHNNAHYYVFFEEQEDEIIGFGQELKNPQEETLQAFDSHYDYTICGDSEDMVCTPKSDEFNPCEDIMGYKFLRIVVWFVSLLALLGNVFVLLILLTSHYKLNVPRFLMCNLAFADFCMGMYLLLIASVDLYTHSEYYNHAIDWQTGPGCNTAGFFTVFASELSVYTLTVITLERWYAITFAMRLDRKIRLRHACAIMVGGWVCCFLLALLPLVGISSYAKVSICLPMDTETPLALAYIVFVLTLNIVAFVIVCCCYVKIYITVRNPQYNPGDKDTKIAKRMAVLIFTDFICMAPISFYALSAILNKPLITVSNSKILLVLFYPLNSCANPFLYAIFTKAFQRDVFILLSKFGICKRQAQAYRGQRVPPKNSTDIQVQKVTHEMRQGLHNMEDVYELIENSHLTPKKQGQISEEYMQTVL
Summary of the method: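 Inhibition of cAMP raised by EC80 TSH (4 nM final) was read by HTRF, with lysate cAMP competing against cAMP-d2 for cryptate antibody after 30 min at room temperature. The cells were transfected HEK293 held in phosphodiesterase inhibitor RO 20-1724 at 70 uM.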

[17] = target: D(1A) dopamine receptor (Homo sapiens) (UniProt P21728); assay: HTS Assay for Allosteric Agonists of the Human D1 Dopamine Receptor: Primary Screen for Potentiators (AID 488982)
Summary of the method: as §1

[18] = target: Thyrotropin-releasing hormone receptor (Homo sapiens) (UniProt P34981); assay: qHTS for Small Molecule Agonists and Allosteric Enhancers of Human TRH Receptor: Validation Screen for Agonists (AID 493127;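 active = calcium activation more than 3 SD above the typical response in the agonist read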;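 also: intracellular calcium rise by fluo-8 fluorescence before TRH EC20 addition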); conditions: TRH receptor agonist cell assay; at 2 µM; stronger effect = higher value
Thyrotropin-releasing hormone receptor (Homo sapiens), sequence (P34981 whole entry, looked up): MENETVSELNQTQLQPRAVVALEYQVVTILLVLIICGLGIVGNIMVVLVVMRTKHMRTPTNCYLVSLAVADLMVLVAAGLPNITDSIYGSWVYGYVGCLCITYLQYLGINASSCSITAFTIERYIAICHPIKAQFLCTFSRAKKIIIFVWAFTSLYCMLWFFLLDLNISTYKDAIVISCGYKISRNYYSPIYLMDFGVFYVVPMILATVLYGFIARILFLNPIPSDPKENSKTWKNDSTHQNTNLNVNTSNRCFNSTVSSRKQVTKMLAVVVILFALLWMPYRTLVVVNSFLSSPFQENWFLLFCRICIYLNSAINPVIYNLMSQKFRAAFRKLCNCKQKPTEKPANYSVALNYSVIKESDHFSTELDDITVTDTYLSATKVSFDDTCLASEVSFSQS
Summary of the method: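 Gq-coupled calcium mobilization in TRHR cells after compound addition, monitored kinetically with fluo-8 dye on an FDSS reader.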

Compound | outcome [1] | Potency [2] | outcome [3] | Potency [4] | Potency [5] | outcome [6] | Potency [7] | Potency [8] | Potency [9] | Potency [10] | Potency [11] | Potency [12] | Potency [13] | Potency [14] | outcome [15] | outcome [16] | Potency [17] | activation [18] [%]
Brc1c(Br)c(Br)c2[nH]cnc2c1Br | inactive | inactive | inactive | inactive | inactive | inactive | inactive | inactive | inactive | 4.61 µM (active) |  |  |  |  |  |  |  | 
C=CC[C@H](N)C(=O)O | inactive |  | inactive | inactive | inactive | inactive | inactive | inactive | inactive | inactive | inactive | inactive | inactive | inactive | inactive | inactive | inactive | -3.19
N=C(N)SCCN | inactive |  | inactive | inactive | inactive | inactive | inactive | inactive | inactive | inactive | inactive | inactive | inactive | inactive | inactive | inactive | inactive | 0.688
N[C@@H](Cc1ccc(F)cc1)C(=O)O | inactive | inactive | inactive |  | inactive | inactive | inactive | inactive | inactive |  |  |  | inactive | inactive | inactive | inactive | inactive | 0.125
NC(N)=NC(N)=Nc1cccc(Cl)c1 | inactive |  | inactive | inactive | inactive | inactive | inactive | inactive | inactive | inactive | 9.28 µM (active) | inactive | inactive | inactive | inactive | inactive | inactive | 1.62
COc1ccc(-c2ccc(N)[n+](CCCC(=O)O)n2)cc1 | inactive | inactive | inactive |  | inactive | inactive | inactive | inactive | inactive | inactive |  |  | inactive | inactive | inactive | inactive | inactive | 1
CN(C)CCCc1cc(C(=O)Nc2ccc(-c3ccncc3)cc2)ccc1O | inactive | inactive | inactive |  | inactive | inactive |  | inactive | inactive |  |  |  | inactive |  |  |  | inactive | 
Nc1ccc(CCNc2ncnc3c2ncn3C2OC(CO)C(O)C2O)cc1 (stereo not given) | inactive | inactive | inactive | inactive | inactive | inactive | inactive | inactive |  | inactive |  |  | inactive |  | inactive | inactive | inactive | 1.06
O=C(O)Cc1c[nH]c2ccc(O)cc12 | inactive | inactive | inactive | inactive |  | inactive | inactive | inactive | inactive | inactive |  |  |  | inactive | inactive | inactive | inactive | -0.188
CC(C)C[C@H](NC(=O)C1OC1C(=O)O)C(=O)NCCCCN=C(N)N (stereo not given in full) | inactive |  | inactive | inactive | inactive | inactive | inactive | inactive | inactive | inactive | 2.33 µM (active) | 5.86 µM (active) | inactive | 0.006 µM (active) | inactive | inactive | inactive | 0
Nc1ncnc2c1ncn2C1CCCO1 (stereo not given) | inactive |  | inactive | inactive | inactive | inactive | inactive | inactive | inactive | inactive | inactive | inactive | inactive | 0.006 µM (active) | inactive | inactive | inactive | -0.25
O=c1cc(-c2ccccc2F)[nH]c2cc3c(cc12)OCO3 | inactive | inactive | inactive | inactive | inactive | inactive | inactive | inactive | 5.17 µM (active) | inactive |  |  | inactive |  |  |  | inactive | 
O=[N+]([O-])c1cccc2c(Br)[nH]nc12 | inactive |  | inactive | inactive | inactive | inactive | inactive |  | inactive |  | inactive | inactive | inactive | inactive | inactive | inactive | inactive | -3.31
CCCCCC(O)CCCC(=O)O (stereo not given) | inactive |  | inactive | inactive | inactive | inactive | inactive |  | inactive | inactive | inactive | inactive | inactive | inactive | inactive | inactive | inactive | -0.375
CNc1ncnc2c1ncn2[C@H]1C[C@H](OP(=O)(O)O)[C@@H](COP(=O)(O)O)O1 | inactive |  | inactive | inactive | inactive | inactive | inactive |  | inactive | inactive | inactive | inactive | inactive | inactive | inactive | inactive | inactive | 1.25
O=c1onc2cnc3ccccc3n12 | inactive |  | inactive | inactive | inactive | inactive | inactive |  | inactive | inactive | inactive | inactive | inactive |  | inactive | inactive | inactive | 0.875
